Laboratory results: PubChem BioAssay
Calls of active or inactive are those of the source.

Experiments:
[1] = binders of probe aFSTL3 on microarray, primary screen, stem cell growth factor project, biochemical, small-molecule microarray, fluorescence 635/667 (AID 1064); conditions: higher = more signal;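 note: measures binding of the biotinylated anti-FSTL3 antibody to printed compounds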
[2] = binders from COS7 lysate, DM2A8 probe, primary screen, torsin A project, cell lysate, small-molecule microarray, fluorescence 635/667 (AID 1065); conditions: higher = more signal, COS7 lysate expressing mutant human TOR1A
[3] = binders of probe aFGF2 on microarray, primary screen, stem cell growth factor project, biochemical, small-molecule microarray, fluorescence 635/667 (AID 1067); conditions: higher = more signal;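 note: measures binding of biotinylated aFGF2 protein to printed compounds on slides; z-score merges feature fluorescence and signal-to-noise across triplicate slides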
[4] = binders of probe aFGF10 on microarray, primary screen, stem cell growth factor project, biochemical, small-molecule microarray, fluorescence 635/667 (AID 1071); conditions: higher = more signal;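 note: score merges 667 nm spot intensity and signal to noise from triplicate slides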
[5] = target: Neurogenic locus notch homolog protein 2 (Homo sapiens) (UniProt Q04721); assay: Notch2 binders on small-molecule microarrays, primary screen, biochemical, small-molecule microarray, 635 nm fluorescence, stem cell growth factors (AID 1073); conditions: Notch2 binding, higher = more signal
[6] = target: Pro-neuregulin-1, membrane-bound isoform (Homo sapiens) (UniProt Q02297); assay: NRG1 binders on small-molecule microarrays, primary screen, psychiatric disease protein project, biochemical, small-molecule microarray, fluorescence 635/667 (AID 1075); conditions: NRG1 binding, 635 nm fluorescence, higher = more signal;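 note: score combines 667 nm spot fluorescence with signal to noise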
[7] = system: Neuregulin-1 EGF-like domain; assay: binders of neuregulin-1 EGF-like domain, primary screen, biochemical, small-molecule microarray, 635 nm fluorescence (AID 1081); conditions: small-molecule microarray binding, higher = more signal;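 note: binding of the protein to compounds printed on small-molecule microarray slides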
[8] = FRG1 promoter luciferase signal modulators, primary screen, FRG1 inhibition for FSHD, cell-based, C2C12 myotubes, firefly/Renilla luciferase, luminescence (AID 1084); conditions: higher = more signal, called active from +8 up or from −8 down
[9] = binders of probe aFST on microarray, primary screen, stem cell growth factor project, biochemical, small-molecule microarray, fluorescence 635/667 (AID 1086); conditions: higher = more signal;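 note: score merges 667 nm fluorescence with signal-to-noise of each printed compound spot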
[10] = binders of probe aHhip on microarray, primary screen, stem cell growth factor project, biochemical, small-molecule microarray, fluorescence 635/667 (AID 1087); conditions: higher = more signal;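 note: score merges spot fluorescence at 667nm with spot signal to noise ratio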

Sequence of Pro-neuregulin-1, membrane-bound isoform (Homo sapiens) (Q02297 whole entry, looked up, the tested form may be a part, canonical isoform): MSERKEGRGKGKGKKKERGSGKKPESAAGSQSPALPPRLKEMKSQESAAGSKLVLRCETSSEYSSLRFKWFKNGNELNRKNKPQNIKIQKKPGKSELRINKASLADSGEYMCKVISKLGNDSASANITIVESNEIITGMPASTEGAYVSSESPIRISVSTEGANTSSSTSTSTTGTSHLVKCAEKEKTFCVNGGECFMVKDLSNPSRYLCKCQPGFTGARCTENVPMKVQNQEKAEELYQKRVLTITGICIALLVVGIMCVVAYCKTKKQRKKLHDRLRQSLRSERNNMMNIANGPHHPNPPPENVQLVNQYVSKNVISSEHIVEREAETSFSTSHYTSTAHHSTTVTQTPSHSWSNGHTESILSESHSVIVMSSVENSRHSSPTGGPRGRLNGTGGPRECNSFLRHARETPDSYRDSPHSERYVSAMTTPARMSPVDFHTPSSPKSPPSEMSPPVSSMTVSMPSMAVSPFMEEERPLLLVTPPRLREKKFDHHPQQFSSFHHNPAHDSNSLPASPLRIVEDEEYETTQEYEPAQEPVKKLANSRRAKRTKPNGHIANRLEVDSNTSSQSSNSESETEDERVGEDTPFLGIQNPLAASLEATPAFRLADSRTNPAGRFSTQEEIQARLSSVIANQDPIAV
Sequence of Neurogenic locus notch homolog protein 2 (Homo sapiens) (Q04721 whole entry, looked up, canonical isoform): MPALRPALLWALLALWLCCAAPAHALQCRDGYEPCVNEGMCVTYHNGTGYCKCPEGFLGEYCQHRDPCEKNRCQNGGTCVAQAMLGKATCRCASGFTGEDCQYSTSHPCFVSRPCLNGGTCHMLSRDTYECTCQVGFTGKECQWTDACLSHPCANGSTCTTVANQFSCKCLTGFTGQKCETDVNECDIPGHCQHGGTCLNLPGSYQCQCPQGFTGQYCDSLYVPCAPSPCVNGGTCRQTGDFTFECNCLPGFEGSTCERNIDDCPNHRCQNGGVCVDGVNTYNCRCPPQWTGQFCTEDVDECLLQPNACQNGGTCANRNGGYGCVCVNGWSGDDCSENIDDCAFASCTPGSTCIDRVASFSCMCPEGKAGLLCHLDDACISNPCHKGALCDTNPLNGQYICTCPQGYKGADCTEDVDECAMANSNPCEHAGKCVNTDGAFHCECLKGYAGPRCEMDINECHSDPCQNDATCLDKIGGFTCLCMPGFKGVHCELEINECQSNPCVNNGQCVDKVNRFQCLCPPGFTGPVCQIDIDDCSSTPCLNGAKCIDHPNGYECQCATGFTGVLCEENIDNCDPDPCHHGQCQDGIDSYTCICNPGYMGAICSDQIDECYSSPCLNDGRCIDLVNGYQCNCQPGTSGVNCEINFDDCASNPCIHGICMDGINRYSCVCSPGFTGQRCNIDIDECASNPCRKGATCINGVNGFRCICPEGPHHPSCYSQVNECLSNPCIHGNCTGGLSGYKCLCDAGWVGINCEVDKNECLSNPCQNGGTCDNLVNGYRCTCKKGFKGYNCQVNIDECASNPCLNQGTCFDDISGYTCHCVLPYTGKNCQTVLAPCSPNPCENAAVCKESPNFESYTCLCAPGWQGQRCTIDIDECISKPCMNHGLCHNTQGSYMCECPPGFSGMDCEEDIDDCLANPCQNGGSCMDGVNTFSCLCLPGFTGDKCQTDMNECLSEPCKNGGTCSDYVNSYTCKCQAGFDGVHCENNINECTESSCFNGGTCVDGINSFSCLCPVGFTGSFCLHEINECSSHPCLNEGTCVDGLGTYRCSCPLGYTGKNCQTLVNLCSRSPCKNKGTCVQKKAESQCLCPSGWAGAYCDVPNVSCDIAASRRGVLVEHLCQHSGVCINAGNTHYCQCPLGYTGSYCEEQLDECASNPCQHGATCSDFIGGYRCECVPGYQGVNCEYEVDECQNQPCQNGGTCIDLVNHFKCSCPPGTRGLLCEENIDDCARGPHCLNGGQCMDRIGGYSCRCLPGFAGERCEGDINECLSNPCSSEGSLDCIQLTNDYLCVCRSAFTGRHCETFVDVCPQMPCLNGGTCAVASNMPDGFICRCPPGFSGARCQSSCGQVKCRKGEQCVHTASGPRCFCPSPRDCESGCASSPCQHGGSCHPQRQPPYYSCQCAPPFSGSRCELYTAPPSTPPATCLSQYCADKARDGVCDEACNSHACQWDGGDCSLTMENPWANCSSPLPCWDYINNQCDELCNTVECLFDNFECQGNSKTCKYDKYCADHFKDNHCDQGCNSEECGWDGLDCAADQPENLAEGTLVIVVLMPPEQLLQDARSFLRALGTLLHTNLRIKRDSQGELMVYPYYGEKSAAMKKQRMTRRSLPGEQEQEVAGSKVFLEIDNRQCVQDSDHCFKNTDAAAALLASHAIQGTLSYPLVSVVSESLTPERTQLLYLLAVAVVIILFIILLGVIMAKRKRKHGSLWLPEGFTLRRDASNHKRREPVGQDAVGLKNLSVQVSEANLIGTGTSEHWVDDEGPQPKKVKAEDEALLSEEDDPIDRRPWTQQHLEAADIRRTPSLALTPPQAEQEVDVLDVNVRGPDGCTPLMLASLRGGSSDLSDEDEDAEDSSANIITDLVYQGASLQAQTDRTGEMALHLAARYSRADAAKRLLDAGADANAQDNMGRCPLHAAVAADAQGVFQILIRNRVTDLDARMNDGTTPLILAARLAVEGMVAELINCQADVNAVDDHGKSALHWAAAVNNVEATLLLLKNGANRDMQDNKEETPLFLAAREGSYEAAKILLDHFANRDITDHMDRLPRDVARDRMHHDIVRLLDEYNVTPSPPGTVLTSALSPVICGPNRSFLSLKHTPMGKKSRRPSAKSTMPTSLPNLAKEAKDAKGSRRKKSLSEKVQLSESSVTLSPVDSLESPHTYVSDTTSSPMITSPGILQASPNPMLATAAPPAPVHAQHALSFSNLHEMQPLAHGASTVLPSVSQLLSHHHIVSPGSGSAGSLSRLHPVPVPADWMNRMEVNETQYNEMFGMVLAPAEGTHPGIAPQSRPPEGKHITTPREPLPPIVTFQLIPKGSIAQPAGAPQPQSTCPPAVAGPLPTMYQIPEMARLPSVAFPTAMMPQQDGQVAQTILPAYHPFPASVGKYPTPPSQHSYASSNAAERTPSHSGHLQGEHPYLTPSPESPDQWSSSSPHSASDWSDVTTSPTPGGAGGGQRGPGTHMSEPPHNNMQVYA

Structure (SMILES) | composite z-score [1] | composite z-score [2] | composite z-score [3] | composite z-score [4] | composite z-score [5] | composite z-score [6] | composite z-score [7] | z-score [8] | composite z-score [9] | composite z-score [10]
COc1ccccc1CN1C(=O)c2ccccc2[C@@H](C(=O)NCCN2CCOCC2)[C@@H]1c1ccc(CO)cc1 | 0.109 | -0.267 | -0.0999 | 0.539 | 0.159 | 1.01 | 1.47 | -2.69 (inactive) | -0.2 | -0.169
O=C1O[C@@H](c2ccccc2)[C@@H](c2ccccc2)N2[C@@H](c3ccccc3OCCO)[C@]3(C(=O)Nc4ccc(C#CC5(O)CCCCCC5)cc43)[C@@H](C(=O)Nc3nc4ccccc4s3)[C@H]12 | -0.508 | 0.984 | -0.0113 | 0.895 | 1.22 | 0.678 | 1.11 | -0.0944 (inactive) | 0.806 | 1.22
O=C1OCCC=C[C@H]2OC34C=CCN(Cc5ccccc5)C(=O)[C@H]3N(CCCCCO)C(=O)[C@@H]4C12 (stereo not given in full) | -0.557 | 1.4 | -0.175 | -0.436 | -0.765 | 1.92 | 1.63 | -0.781 (inactive) | 0.0164 | -0.35
COC(=O)C(CC#Cc1ccc2c(c1)[C@]1(C(=O)N2)[C@H](C(=O)NC[C@H](O)c2ccccc2)[C@H]2C(=O)O[C@H](c3ccccc3)[C@H](c3ccccc3)N2[C@@H]1c1ccc(OCCO)cc1)C(=O)OC | 1.4 | 1.2 | 0.225 | 0.641 | 1.37 | 1.41 | 1.3 | 1.9 (inactive) | 2.31 | -0.447
COc1ccc(C#Cc2ccc3c(c2)[C@]2(C(=O)N3)[C@H](C(=O)NC[C@H](O)c3ccccc3)[C@H]3C(=O)O[C@H](c4ccccc4)[C@H](c4ccccc4)N3[C@@H]2c2ccc(OCCO)cc2)cc1 | -0.547 | 0.637 | -0.0005 | 0.6 | 0.975 | 1.07 | 1.19 | 0.943 (inactive) | 0.0324 | -0.32
COc1ccc(C#Cc2ccc3c(c2)[C@]2(C(=O)N3)[C@H](c3ccc(O)cc3)N3[C@H](c4ccccc4)[C@H](c4ccccc4)OC(=O)[C@H]3[C@@H]2C(=O)N2CCCCCCC2)cc1 | 3.42 | 0.524 | 0.858 | 0.488 | 1.39 | 1.01 | 1.25 | -0.263 (inactive) | 3.25 | 0.0914
CC(C)C(O)C1C=CC2C(=O)N(c3ccccc3)C(=O)C2N1Nc1ccc(C#N)cc1 (stereo not given) | 0.946 | 0.303 | 0.238 | 1.07 | 1.7 | 1.72 | 1.23 | 0.596 (inactive) | 1.49 | -0.168
NC(=O)NCC#Cc1ccc2c(c1)[C@]1(C(=O)N2)[C@H](C(=O)NC[C@H](O)c2ccccc2)[C@H]2C(=O)O[C@H](c3ccccc3)[C@H](c3ccccc3)N2[C@@H]1c1ccc(O)cc1 | -0.261 | 0.362 | 0.337 | 0.896 | 0.857 | 1.38 | 0.983 | 1.11 (inactive) | 0.077 | 0.356
COC(=O)C[C@@H]1C[C@H](C)[C@]2(O1)C(=O)N(Cc1ccccc1)c1ccc(NC(C)=O)cc12 | -0.589 | 0.108 | -0.144 | 0.315 | 0.381 | -0.12 | 0.443 | 0.74 (inactive) | -0.0507 | 0.0012
CC(C)c1ccc(NN2C(C(O)c3ccc(N(C)C)cc3)C=CC3C(=O)N(c4ccccc4)C(=O)C32)cc1 (stereo not given) | -0.145 | 1.43 | 0.0485 | 0.405 | 1.5 | 1.88 | 1.12 | 2.3 (inactive) | 1.46 | -0.166
Cc1cc(C)c(C(O)C2C=CC3C(=O)N(C)C(=O)C3N2Nc2ccccc2)c(C)c1 (stereo not given) | 1.19 | 0.732 | 0.462 | 0.93 | 1.64 | 1.26 | 1.27 | 0.016 (inactive) | 2.01 | 0.872
COCCOC(=O)N1C(=O)[C@@]2(c3ccccc31)[C@H](C(=O)NC[C@H](O)c1ccccc1)[C@H]1C(=O)O[C@H](c3ccccc3)[C@H](c3ccccc3)N1[C@@H]2c1ccc(OCCO)cc1 | -0.242 | 0.591 | -0.113 | 0.36 | 1.38 | 0.977 | 1.08 | -0.31 (inactive) | 0.53 | 0.0283
C=CC(COC(C)=O)NS(=O)(=O)c1ccc(Br)cc1 (stereo not given) | -0.647 | 0.58 | -0.105 | 0.366 | 0.363 | 0.0456 | 0.583 | -0.747 (inactive) | 0.0296 | 0.174
CC(C)C(=C=CC[C@H](O)c1cccc(OCCO)c1)C[C@H](O)COCc1ccccc1 | -0.222 | 0.0852 | -0.095 | 0.659 | -0.139 | 1.67 | 1.13 | 0.724 (inactive) | -0.22 | -0.0994
CCCC[C@@H]1C[C@H]1[C@@H](NC(=O)c1ccc(-c2ccccc2)cc1)c1ccc(-c2ccccc2)cc1 | -0.129 | 0.0257 | 0.702 | 0.711 | 0.286 | 0.0352 | 0.217 | -1.11 (inactive) | 0.0469 | 0.107
COc1ccc(CCNC(=O)[C@@]2(c3ccc([N+](=O)[O-])cc3)CC(=O)N(CC34CC5CC(CC(C5)C3)C4)[C@@H]2c2ccc(CO)cc2)cc1 | 0.281 | 0.441 | -0.0039 | 0.268 | 1.14 | 1.22 | 1.15 | -0.0918 (inactive) | 0.298 | 0.0848

Structure (SMILES) | composite z-score [1] | composite z-score [2] | composite z-score [3] | composite z-score [4] | composite z-score [5] | composite z-score [6] | composite z-score [7] | z-score [8] | composite z-score [9] | composite z-score [10]
COc1ccc([Si](C)(C)[C@H]2[C@H](CC(=O)N(CCO)Cc3ccccc3)O[C@@]3(C(=O)N(Cc4cccc(N5CCC5=O)c4)c4ccccc43)[C@@H]2C)cc1 | 0.0204 | 0.906 | -0.131 | 0.55 | 0.629 | 1.18 | 1.07 | -1.55 (inactive) | -0.194 | -0.13
[N-]=[N+]=Nc1ccccc1[C@H]1OC(c2ccc(OCCCO)cc2)=N[C@@]1(CCS(=O)(=O)c1ccccc1)C(=O)O | 1.13 | 0.298 | 0.051 | 0.0993 | 0.402 | 0.826 | 0.67 | 3.83 (inactive) | 0.697 | -0.189
COCCCNC(=O)[C@@]1(c2ccc([N+](=O)[O-])cc2)CC(=O)N(CC23CC4CC(CC(C4)C2)C3)[C@@H]1c1ccc(CO)cc1 | -0.46 | 0.666 | -0.0453 | 0.264 | 1.36 | 0.43 | 1.17 | -2.08 (inactive) | 0.573 | -0.0296
COc1cc2c(cc1O)C(C)N(Cc1cccc(OC(F)(F)F)c1)CC2 (stereo not given) | 0.067 | -0.142 | 0.139 | 0.953 | 1.23 | 2.13 | 1.47 | 0.734 (inactive) | 0.226 | -0.205
COCCOC(=O)N1C(=O)[C@@]2(c3cc(C#CCCO)ccc31)[C@H](C(=O)NC[C@H](O)c1ccccc1)[C@H]1C(=O)O[C@H](c3ccccc3)[C@H](c3ccccc3)N1[C@@H]2c1ccc(O)cc1 | -0.221 | 0.464 | -0.0058 | 0.627 | 0.026 | 1.48 | 1.21 | -1.04 (inactive) | 0.0399 | -0.134
CCOC(=O)C1=CCC(c2ccc([N+](=O)[O-])cc2)N(S(=O)(=O)c2ccc(C)cc2)C1 (stereo not given) | 0.557 | -0.0288 | -0.0878 | 0.294 | 0.716 | 0.459 | 0.81 | -2.47 (inactive) | 0.406 | -0.174
C=C[C@@H](COC(C)=O)N(Cc1ccccc1[N+](=O)[O-])S(=O)(=O)c1ccc(Br)cc1 | 0.0537 | 0.98 | 0.033 | 0.372 | 1.01 | 0.939 | 0.974 | -3.14 (inactive) | 0.399 | 0.0524
N#Cc1ccc(NN2C(C(O)c3ccc([N+](=O)[O-])cc3)C=CC3C(=O)N(c4ccccc4)C(=O)C32)cc1 (stereo not given) | 0.298 | -0.0479 | 0.11 | 0.921 | 1.59 | 1.66 | 1.35 | 0.536 (inactive) | 0.899 | -0.287
COc1ccc(C(O)C2C=CC3C(=O)N(c4ccccc4)C(=O)C3N2Nc2ccc([N+](=O)[O-])cc2)cc1OCc1ccccc1 (stereo not given) | 2 | -0.14 | 0.649 | 1.06 | 1.29 | 2.06 | 1.26 | 0.565 (inactive) | 2.36 | 1.2
CCOC(=O)[C@H]1C/C=C/C[C@H](C(=O)OCC)C(=O)O[C@H]2[C@@H](OC)O[C@H](CO)[C@@H](OC(=O)Nc3ccc4c(c3)OCO4)[C@@H]2OC1=O | -0.267 | 0.451 | 0.0302 | 0.718 | 0.235 | 1.5 | 1.25 | 0.891 (inactive) | 0.0008 | -0.212
O=C1OCC=C[C@H]2OC34C=CCN(c5ccc(Cl)cc5)C(=O)[C@H]3N(CCCCCCO)C(=O)[C@@H]4[C@@H]12 (stereo not given in full) | 1.06 | -0.793 | -0.163 | -0.688 | -0.737 | 2.26 | 1.53 | 1.16 (inactive) | -0.455 | -0.271
C[C@]1(C(=O)NCc2ccccc2)c2ccccc2C(=O)N(Cc2ccc(OC(F)(F)F)cc2)[C@H]1c1ccc(CO)cc1 | 0.161 | 1.14 | -0.0507 | -0.0562 | -0.323 | 0.349 | 0.711 | -4.27 (inactive) | -0.409 | -0.431
COCCCNC(=O)[C@@]1(C)c2ccccc2C(=O)N(Cc2cc(C(F)(F)F)cc(C(F)(F)F)c2)[C@H]1c1ccc(CO)cc1 | 0.472 | -1.39 | -0.103 | -0.635 | -0.664 | 1.59 | 0.738 | -1.29 (inactive) | -0.0412 | -0.134
O=C1O[C@H](c2ccccc2)[C@H](c2ccccc2)N2[C@H]1[C@@H](C(=O)N1CCN(c3ncccn3)CC1)[C@]1(C(=O)Nc3ccccc31)[C@H]2c1ccc(OCCO)cc1 | -0.371 | 0.0417 | -0.106 | 0.309 | 1.18 | 0.0248 | 1.31 | 1.03 (inactive) | 0.348 | 0.34
CC(C)C[C@@H]1NC(=O)[C@H]2C[C@@H](C(=O)NCCCCCNC(=O)CS)[C@@H](c3cccc(OCCO)c3)N2C1=O | -0.197 | 0.235 | -0.0474 | 0.387 | 1.25 | 1.03 | 1.31 | 0.209 (inactive) | 0.707 | -0.173
